Test system: Plasmodium falciparum NF54
Test: growth inhibition relative to untreated control; higher = more inhibition
Settings: 72 h
Outline: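 Ring-stage P. falciparum NF54 parasites at 1% hematocrit and 1% parasitemia were dispensed at 100 μL/well into dark 96-well half-area plates and given a single dose of test compound at 5 μM or 1 μM for 72 h at 37 °C. Incubation took place in minimal RPMI, either alone or supplemented with the chorismate end-products folate (2.2 μM), pABA (7.3 μM), pHBA (7.3 μM), tyrosine (111 μM), phenylalanine (90 μM) and tryptophan. Growth inhibition was determined with SYBR Green relative to untreated wells, using uninfected erythrocytes for background.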

[1] = 1 µM, MM + chorismate end-products (CM screening medium)
[2] = 5 µM, MM + chorismate end-products (CM screening medium)

Compound	growth inhibition [1] [%]	growth inhibition (1 µM, minimal medium (MM)) [%]	growth inhibition [2] [%]	growth inhibition (5 µM, minimal medium (MM)) [%]
CC(Oc1ccccc1)C(=O)Nc1nc(-c2ccccn2)cs1 (configuration not stated)	< 0	38.4	68.6	38.2
CN(C(=O)c1cc2c(-c3cncnc3)cccc2[nH]1)c1ccccc1	48.7	56.4	96	94.3
O=C(Nc1nnc(-c2ccc(Cl)cc2)o1)c1cccc(C(F)(F)F)c1	11.8	33	42.7	< 0
CCCCOC(=O)Nc1cc2nc(C3CCCCC3)[nH]c2cc1N1CCCC1	11.2	15.4	85.8	5.52
O=C([C@@H](c1ccc(Cl)cc1)c1cccnc1)N1CCN(c2ccc(C(F)(F)F)cc2)CC1	< 0	< 0	< 0	7.9
Cc1nc2ccccn2c1C(=O)NCc1ccc(Cl)cc1	1.31	< 0	31	10.3
Cc1ncc(-c2ccnc(Nc3ccc(S(C)(=O)=O)cc3)n2)n1C(C)C	67	59.4	42.1	45.6
Clc1ccc(Cl)c(CO[C@H]2CCCC[C@@H]2n2ccnc2)c1	< 0	< 0	67.1	9.72
Cc1cc(OCC(=O)Nc2ccc(C(C)C)cc2)n(C)c(=O)c1C#N	18.1	33	18.4	21
O=C(NCCc1c[nH]c2ccccc12)c1cc2ccccc2oc1=O	20.7	2.31	< 0	< 0
O=C(NC1CCN(c2ccnc3ccccc23)C1)c1cccc(C(F)(F)F)c1 (configuration not stated)	80.7	> 100	96.9	66.7
O=C(Nc1cccnc1)c1c(O)c2cccc3c2n(c1=O)CC3	6.17	21.1	4.63	< 0
Cc1ccc2nc(C)c(-c3ccn(Cc4ccccc4)n3)n2c1	43	33.9	36.8	< 0
O=C(Nc1nnc(S)s1)c1cc(Br)ccc1Cl	31.8	9.59	< 0	< 0
Nc1ncnc2c1c(Cc1cccc3ccccc13)nn2CC1CCNCC1	18.3	59.9	19.1	< 0
CC(=O)OCC1OC([S-])C(OC(C)=O)C(OC(C)=O)C1OC(C)=O.CCP(CC)CC.[Au+] (configuration not stated)	84.8	71.6	87.8	91.7
COc1ccc2nc(C)cc(OCC(=O)Nc3ccccc3OC)c2c1	11.7	< 0	< 0	27.5
CCCn1nnc(NC(=O)COc2ccc(C3CCCCC3)cc2)n1	6.74	< 0	< 0	< 0
FC(F)(F)c1nnc2ccc(Cl)nn12	8.81	7.29	< 0	8.78
O=C(Nc1nc(-c2ccccn2)cs1)c1cncn1-c1ccccc1	25.9	7.24	65	< 0
COc1ccc(C2=NCCN2)cc1-c1cn(-c2cccc(C3=NCCN3)c2)nn1	84.5	80.4	> 100	91.6
Cc1cccc(-c2nc(Nc3ccncn3)c3sccc3n2)n1	81.1	89.4	> 100	98.7
CC(C)(C)n1nc(Cc2ccc(F)c(Cl)c2)c2c(N)ncnc21	5.37	< 0	54.9	1.6
c1ccc(Oc2ccc(-c3cc(N4CCNCC4)[nH]n3)cc2)cc1	32.1	29.2	40.3	34.4
Cc1ccc2[nH]c3c(NCCN(C)C)ncnc3c2c1	97.6	96.5	98.1	95.7
Oc1c(I)cc(I)c2cccnc12	39.4	9.57	< 0	< 0
C[C@]1(O)C[C@@H](c2nc(-c3ccc4ccc(-c5ccccc5)nc4c3)c3c(N)nccn32)C1	35	34.1	53.2	43.8

Compound	growth inhibition [1] [%]	growth inhibition (1 µM, minimal medium (MM)) [%]	growth inhibition [2] [%]	growth inhibition (5 µM, minimal medium (MM)) [%]
Cc1ccc(-c2cc(C(=O)Nc3cccnc3)c3cc(Br)ccc3n2)cc1	92.4	95.2	98.3	86.3
Nc1nc(N)c2c3c(sc2n1)CN(Cc1ccccc1)CC3	55.2	96.8	60.8	91.9
CN(C)CCNC(=O)N1CCCN(c2ncnc3cc(-c4ccccc4)sc23)CC1	72.9	99.2	> 100	87
COc1ccc(C2=NN(C3CCCCCC3)C(=O)[C@@H]3CC=CC[C@H]23)cc1OCCCCOc1ccc(-c2nnn[nH]2)cc1	19	16.4	44.9	48.6
N#Cc1nc(-c2ccccc2)oc1S(=O)(=O)c1ccc(Cl)cc1	43.4	49.5	97.9	55
O=[N+]([O-])c1cn2c(n1)OC[C@@H](OCc1ccc(OC(F)(F)F)cc1)C2	36.9	2.72	< 0	< 0
CCCCS(=O)(=O)Nc1ccc2cnn(C)c2c1	3.73	< 0	13.4	1.13
COC(=O)Nc1nc2cc(C(=O)c3ccccc3)ccc2[nH]1	12	< 0	5.63	< 0
Nc1nccc2ccc(-c3ccc4nccn4c3)cc12	> 100	> 100	97.8	88.2
O=C(Nc1ccccc1-c1nc2c(C(=O)O)cccc2o1)c1ccccc1	< 0	0.353	< 0	< 0
CCOC(=O)c1c(NC(=O)c2c(F)c(F)c(F)c(F)c2F)sc(C(N)=O)c1C	28.3	< 0	14.8	13.1
Cc1nn(C)cc1C(C)Nc1nncc(-c2ccc(C(F)(F)F)cc2)n1 (configuration not stated)	94.7	97.4	99.9	91.7
CC1=Nc2ccc(Cl)cc2C(c2ccccc2)N1CCNC(=O)CN(C)C (configuration not stated)	49	19	> 100	89.7
CNC(=O)CNc1nc(-c2ccccn2)nc2scc(-c3ccccc3)c12	8.9	9.62	61.2	37.3
CC(C)(C)OC(=O)N1CCN(c2nccc(-c3ccc(-c4ccc(Cl)cc4)s3)n2)CC1	< 0	2.86	64.1	11.6
CCN(CC)S(=O)(=O)c1ccc(C(=O)Nc2cc(C)nn2-c2nc(C)c(C)c(=O)[nH]2)cc1	19.9	10.2	78.9	55.2
COc1ccc(N(CCc2cccc(C)n2)C(=O)C2CCCCC2)cc1	4.48	36.2	4.56	9.01
c1ccc(C[C@@H]2CN(c3nccc(Oc4ccc(-n5ccnc5)cc4)n3)CCN2)cc1	98.3	97.5	95.3	95.3
CC(C)n1ncc2c(C(=O)NCC(c3cccs3)N3CCOCC3)cc(-c3ccccc3)nc21 (configuration not stated)	10	9.61	42.4	14.2
Cc1nc(-c2ccccn2)nc(N2CCC(Cc3ccccc3)C2)c1Cl (configuration not stated)	52.8	3.18	80.2	84.9
CN1CCCC1CCO[C@](C)(c1ccccc1)c1ccc(Cl)cc1 (some centres not stated)	96.4	94.5	98	93.3
COC(=O)C1=C(C)NC(C)=C(C(=O)OC(C)C)C1c1cccc2nonc12 (configuration not stated)	42	24.4	28.3	18.7
Cc1ccc(-c2nc(CN(Cc3ccccn3)C(C)C)cs2)o1	47.7	20.3	81.7	49.2
Nc1ncnc2[nH]nc(Cc3cccc4ccccc34)c12	12.3	22.2	< 0	< 0
Cc1[nH]c2ccccc2c1C(c1cccs1)N1CCN(C)CC1 (configuration not stated)	11.9	21.1	9.09	19.7
c1ccc(Oc2ccc(-c3cc(CN4CCOCC4)[nH]n3)cc2)cc1	0.894	< 0	< 0	11.1

Reference: the supplement of paper PMC6763611
